Most compounds without a hit are left out; they make up all but 12% or so of the library.
PLK1 PBD inh = PLK1 (human) polo-box domain binding inhibition | Potency, µM, without a hit: max response, negative = inhibition, hits mostly inhibitors | Plk1 PBD binding of FITC phosphopeptide, fluorescence polarization | AID 720504 | 360,000 tested, 2.8% active | P53350; note: series mostly up to about 57 µM; % is set by controls: 0 for no effect and ±100 for the full control effect; nearly all actives have a fitted effect of over 65% in size
G9a inh = G9a (human) methyltransferase inhibition; G9a H3K9 monomethylation, AlphaScreen, 2 h; Potency, µM (titrated, usually from 102 µM), for inactives: at the highest dose activity, negative = inhibition, most hits filed as inhibitors; Q96KQ7; 350,000 tested, 8.8% active; note: % is set by controls: 0 for no effect and ±100 for the full control effect; nearly all actives have a fitted effect of over 75% in size
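Step 1: enzyme (final 20 nM) with compound, 15 min RT. Step 2: substrate peptide 500 nM and SAM 20 uM, 2 h RT. Step 3: anti-H3K9me1 antibody and AlphaScreen beads, 10 min, then plate read.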
BAZ2B inh = inhibitors of human BAZ2B bromodomain. 360,000 tested, 4.4% active. Potency, µM (titrated, usually from 114 µM), inactives show at the highest dose activity change, negative = inhibition, hits mostly inhibitors. AlphaScreen BAZ2B-H3K14Ac peptide displacement. Q9UIF8; note: % is set by controls: 0 for no effect and ±100 for the full control effect; nearly all actives have a fitted effect of over 60% in size
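Inhibition is scored as reduced AlphaScreen emission. The BAZ2B/b-H3(5-23)K14Ac complex (50 nM each) in PBS pH 7.4, 0.01% Tween-20 meets compound (up to 110 uM) for 30 min at RT before bead addition.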
HP1b binding inh = blocks HP1-beta chromodomain binding to methylated histone tails; P83916; AlphaScreen HP1-beta / biotin-H3K9me3 peptide binding; Potency, µM (doses to about 114 µM), for the others: at the top dose activity change, negative = inhibition, hits mostly inhibitors; 390,000 tested, 0.56% active; note: nearly all actives have a fitted effect of over 70% in size
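Compound inhibition of the preformed complex between 50 nM HP1-beta and 50 nM biotinylated H3K9me3 peptide was read by AlphaScreen. Buffer was PBS pH 7.4 with 0.01% Tween-20. Incubations ran 30 min at room temperature, with 10 ug/mL donor/acceptor beads.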
JMJD2A Tudor inh = inhibitors of human JMJD2A Tudor domain | O75164 | AlphaScreen JMJD2A-Tudor / H3K4me3 peptide binding | AID 504339 | Potency, µM (titrated, usually from 114 µM), inactives show at the top dose activity change, negative = inhibition, hits mostly inhibitors | 390,000 tested, 4.4% active; note: % is set by controls: 0 for no effect and ±100 for the full control effect; nearly all actives have a fitted effect of over 50% in size
Sfp inh = inhibitors of Bacillus subtilis Sfp phosphopantetheinyl transferase. Q9F4F7. Biochemical Sfp PPTase activity, qHTS. Potency, µM, without a hit: largest response in the series, negative = inhibition, usual class: inhibitors. 310,000 tested, 3.5% active. AID 1490;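 note: the enzyme is Sfp with the accession as filed and its product quenches rhodamine fluorescence; 0% = enzyme reaction without inhibitor and -100% = no enzyme wells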
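Buffer: 50 mM Hepes-Na pH 7.6, 10 mM MgCl2, 0.01% Nonidet P-40, 0.01% BSA. Enzyme 15 nM, pre-exposed to compound 15 min; substrates then added and fluorescence change tracked over 30 min.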
Active calls of the source: *; ? = inconclusive; / = not tested or not shown; [ ] = another dose, or the depositor's remark. Calls come from the whole dose curve; as a rule, active = well fitted curve in the direction sought with a large enough effect; inconclusive = small, poorly fitted or top-dose-only effect, or another doubt; inactive = no such curve, though single readings can be large; an effect the other way counts as inactive or inconclusive. Potency is the fitted concentration of half-maximal effect.

SMILES	PLK1 PBD inh	G9a inh	BAZ2B inh	HP1b binding inh	JMJD2A Tudor inh	Sfp inh
COc1cccc(C2C(C#N)=C(NC(=O)CCc3ccccc3)Oc3ccc4ccccc4c32)c1 (stereo unspecified)	/	/	/	/	-24%	/
COc1ccc(C(=O)Oc2cc(C(=S)N3CCOCC3)ccc2OC)cc1	-24%	32µM*	-25%	-25%	?	-5%
CC1CCc2c(sc(NC(=O)C3c4ccccc4Oc4ccccc43)c2C(N)=O)C1 (stereo unspecified)	-2%	1%[59 µM]	9%	23%	-16%	-12%
CCOc1ccc(NC(=O)CCS(=O)(=O)c2ccc3nc(C)sc3c2)cc1	/	5%[59 µM]	-14%	51%	4%	/
N#Cc1ccc(C(=O)CN2CCN(c3ccccc3)CC2)cc1	-11%	28µM*	-27%	25%	-21%	-3%
O=C(C[n+]1ccccc1)N/N=C/c1ccc(C(=O)O)cc1	6%	?	79µM*	52%	-30%	/
COc1cc(S(=O)(=O)NCCc2ccc3c(c2)OCO3)ccc1-n1cnnn1	-9%	56µM*	-7%	11%	-9%	3%
CC(C)[C@H](N)c1nnc(SCc2ccc(Cl)cc2)o1	1%	/	-1%	21%	14µM*	13%
O=C1c2ccccc2C(=O)N1/N=C/c1ccc(O)c(O)c1	?	11µM*	?	-20%[57 µM]	8.9µM*	-30%
O=C(O)c1cc(-c2ccc(/C=C3\NC(=O)N(c4ccccc4)C3=O)o2)ccc1Cl	?	45µM*	79µM*	-4%	56µM*	79µM*
Cc1ccc(-c2cc(-c3ccc(F)cc3)c(C#N)c(N)n2)o1	?	8.9µM*	-26%	16%	40µM*	?
O=C(Cc1nc2ccccc2[nH]1)c1ccc([N+](=O)[O-])cc1	-10%	45µM*	-27%	18%	-27%	16µM*
COc1ccccc1NC(=O)COC(=O)c1cc2c(s1)CCC2	?	45µM*	56µM*	?	50µM*	/
CC(C)C[C@@H](CN)NC(=O)c1nc[nH]c1C(=O)N[C@@H](C)C(=O)CNC[C@H](C)NC(=O)c1nc[nH]c1C(=O)N[C@@H](Cc1ccccc1)C(=O)O	-9%	/	/	52%	79µM*	/
CCNC(=S)Nc1ccc2c(c1)c(=O)n(C)n2Cc1cccc(C(F)(F)F)c1	27µM*	/	/	/	/	/
Cc1ccc2c(c1)c(=O)c1ccccc1n2CCCC(=O)Nc1ccc(C)c(F)c1	/	134%[59 µM]	89%	217%	59%	/
O=C(N/N=C(\c1ccccc1)c1cccnc1)c1cccc(F)c1	8%	8%	56µM*	18%	45µM*	10%
Cc1cc(C(=O)OCC(=O)Nc2sc3c(c2C#N)CCC(C)C3)c2ccccc2n1 (stereo unspecified)	?	45µM*	-38%	-2%	-34%	?
C1CCC2(CC1)C1=C(CCCC1)Nc1nnnn12	-4%	?	/	55%	6%	7%
O=C(Nc1cccc(Cl)c1N1CCCC1)c1cccc(-c2cc3ccccc3oc2=O)c1	-9%	35µM*	10%	44%	0%	7%
C=C[C@]1(C)C=C2CCC3[C@](C)(CCC[C@@]3(C)C(=O)O)C2CC1 (stereo partly specified)	24µM*	4%[12.7 µM]	-10%	14%	?	/
COc1ccc(-n2c(=O)c3c(c4cc(OC)ccc4n3C)n(Cc3ccc(F)cc3Cl)c2=O)cc1	/	1%[59 µM]	-13%	10%	-9%	/
Cc1[nH]c2ccc(Br)cc2c(=S)c1C/C=C/Cl	24µM*	35µM*	?	3%	-31%	10%
COc1ccc(C(=O)/C=C2/C(=O)Nc3ccccc32)cc1	-13%	-12%	-5%	40%	-16%	-1%
Cc1ccccc1N(CC(=O)NCc1ccco1)C(=O)CCC(=O)Nc1nccs1	1%	6%	-3%	20%	-4%	18%
SMILES	PLK1 PBD inh	G9a inh	BAZ2B inh	HP1b binding inh	JMJD2A Tudor inh	Sfp inh
COc1ccc(CN2CCN(C(=O)c3ccc4c(c3)CCC4)CC2)cc1OC	-16%	/	/	7%	-23%	/
COc1ccc2cc(C(=O)N3CCN(c4ccc(F)cc4)CC3)[nH]c2c1	-1%	50µM*	-9%	21%	3%	2%
O=C(CSc1nc(O)c(-c2ccccc2)c(=O)[nH]1)N1CCOCC1	-2%	-2%	?	41%	-4%	-11%
CCOc1cc(/C=C2\C(=O)N(c3cccc(C(=O)O)c3)N=C2C(F)(F)F)ccc1OCC(=O)Nc1ccccc1OC	/	/	50µM*	/	/	-2%
O=C(NCC(=O)N1CCN(c2ccccc2O)CC1)c1ccc2c(c1)OCO2	-12%	-4%	1%	12%	-16%	6%
Cc1ccc(C)c2[nH]c(=O)c(C(c3nnnn3Cc3ccccc3)N3CCc4ccccc4C3)cc12 (stereo unspecified)	-18%	3.2µM*	-23%	19%	-32%	?
CCCn1c(C2CCCN2c2nc(-c3ccc(C)cc3)cs2)nc2ccccc21 (stereo unspecified)	?	40µM*	?	-11%	-28%	50µM*
CCOc1cc(/C=N/Nc2ncnc(Cl)c2N)ccc1O	-6%	?	-27%	-10%	-27%	-76%
O=C(O)c1ccccc1NS(=O)(=O)c1ccc(N/N=C/c2ccc(O)c(O)c2)c([N+](=O)[O-])c1	?	/	/	14µM*	28µM*	/
CC1(C)Cc2ccccc2C(=O)N1	-4%	6%[59 µM]	8%	38%	-4%	11%
CC(=O)c1ccc(NC(=O)CCCCCn2nnc3ccccc3c2=O)cc1	2%	13%	6%	33%	13%	-6%
O=C(NCCc1nc2ccccc2[nH]1)C1CCC(=O)N(CCc2cccc(F)c2)C1 (stereo unspecified)	4%	52%	-2%	31%	-6%	18%
CC1CC(=O)N(C)c2ccc([N+](=O)[O-])cc2N1 (stereo unspecified)	0%	8%[59 µM]	9%	20%	-2%	14%
CCOc1ccc(/C=N/OCC(=O)Nc2ccc(OCc3ccccc3)cc2)cc1OC	-2%	61%[59 µM]	48%	31%	-10%	?
NCC(=O)N[C@@H](CCCN=C(N)N)C(=O)NCC(=O)N[C@@H](CC(=O)O)C(=O)N[C@@H](CC(N)=O)C(=O)N1CC[C@@H](C(=O)O)C1	/	8%[59 µM]	/	/	/	6%
Cc1ccc(S(=O)(=O)c2cnc(-c3ccccc3)[nH]c2=O)cc1	/	/	/	17%	-6%	/
COc1ccc(CNC(=O)Cc2ccc(NC(=O)N3CCSc4ncccc43)cc2)cc1OC	/	-4%[59 µM]	-5%	1%	-8%	/
COc1cc(OC)cc(C(=O)NCCN2CCOCC2)c1	-1%	8.9µM*	50µM*	?	10µM*	-21%
CCn1c(=O)c2sccc2n2c(CCC(=O)Nc3ccc(F)cc3)nnc12	/	3%[59 µM]	0%	15%	-15%	/
COc1ccc(OC)c(-n2c3c(cc(-c4nc(-c5ccc(Cl)cc5)cs4)c2=O)C(=O)CC(C)(C)C3)c1	/	8%[59 µM]	9%	65%	28%	/
O=S(=O)(c1ccc(S(=O)(=O)N2CCCC2)cc1)N1CCCCC1	2%	-21%	-10%	11%	-6%	2%

Source: PubChem BioAssay
